PubChem BioAssay (Tox21)
Results filed as inconclusive are left out. Unmarked numbers belong to inactive results. Calls of active or inactive are those of the source. Calls come from the whole dose curve.

Test: qHTS assay for small molecule disruptors of the mitochondrial membrane potential - cell viability (AID 720634);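 note: human HepG2 liver cancer cells; nearly all actives have a fitted effect of over 20% in size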
Details: HepG2 viability, ATP luminescence (CellTiter-Glo), 1 h; series mostly up to 83.2 µM; activity change, negative = cytotoxicity: at the top concentration
Text: U.S. Tox21 Program National Center for Advancing Translational Sciences [NCATS] NIH Chemical Genomics Center [NCGC] U.S. Environmental Protection Agency [EPA] National Institutes of Environmental Health Sciences [NIEHS] National Toxicology Program [NTP] U.S. Food and Drug Administration [FDA] Tox21 Assay Overview: Mitochondrial membrane potential (MMP), one of the parameters for mitochondrial function, is generated by mitochondrial electron transport chain that creates an electrochemical gradient by a series of redox reactions. This gradient drives the synthesis of ATP, a crucial molecule for various cellular processes. Measuring MMP in living cells is commonly used to assess the effect of chemicals on mitochondrial function; decreases in MMP can be detected using lipophilic cationic fluorescent dyes. […] The dye accumulates in the mitochondria of healthy cells as aggregates, with red fluorescence. The mitochondrial potential decreases and the dye could not accumulate in the mitochondria and remains in the cytoplasm in monomers, with green fluorescence. In addition to the mitochondrial potential assay, these cells were also used to test the cytotoxicity by determining the cell viability in the culture based on the quantitation of ATP present. The cytotoxicity was measured in the same assay well of MMP assay.
Tox21 Assay Protocol Summary: 2,000 HepG2 cells in 5 uL/well were dispensed into black, clear-bottom 1536-well plates using a Multidrop Combi (Thermo Scientific) dispenser. The assay plates were incubated for an overnight at 37 C to allow cells to attach to the wells, followed by the transfer of 23 nL compound or DMSO vehicle by a pin tool (Kalypsys). The plates were incubated for 1 hr at 37 C and 5% CO2, followed by the addition of 5 uL of 2X m-MPI dye into each well using Flying Reagent Dispenser (Aurora Discovery) and then CellTiter-Glo reagent was added at 4 uL/well and incubated 30 min at room temperature. Then luminescence intensity was quantified on a ViewLux CCD-based plate reader.
% is set by controls: 0 for no effect and ±100 for the full control effect.

SMILES | activity change, negative = cytotoxicity | outcome
C=CCOC(=O)CCCCCC | 5.52% | 
CN1CCOC(c2ccccc2)c2ccccc2C1 (stereo not given) | -8.14% [at 39.1 µM] | 
CN(C)CCN(C)CCO | 4.64% | 
CC(C)OC(=O)OCOP(=O)(CO[C@H](C)Cn1cnc2c(N)ncnc21)OCOC(=O)OC(C)C |  | inactive
CC1CCc2c(N3CCC(O)CC3)c(F)cc3c(=O)c(C(=O)O)cn1c23 (stereo not given) | 14.7% | 
CCNC(=O)NCc1cccc(Cl)c1 | 6.1% | 
CCCCCCCCCCOC(C)=O | 4.73% | 
ONc1ccccc1 | -15.9% [at 95.3 µM] | 
CCCCOCC(C)O (stereo not given) | 8.33% [at 95.3 µM] | 
CCc1occc(=O)c1O | 3.46% | 
O=Cc1ccccc1Cl | 4.18% | 
Cc1ccc(C)c([N+](=O)[O-])c1 | 4.25% | 
CCOC(CN1CCN(CC(C)C(=O)c2ccccc2)CC1)c1ccccc1 (stereo not given) | -7% | 
CCC/C=C(\C=O)CC | -6.42% | 
CC(C)NCC(O)c1ccc2ccccc2c1 (stereo not given) | 7.82% | 
CC/C(C)=N\O[Si](C)(O/N=C(\C)CC)O/N=C(\C)CC | 3.48% [at 95.3 µM] | 
CCO | 11.9% [at 95.3 µM] | 
CCCC(=O)OCCC(C)CCC=C(C)C (stereo not given) | 2.1% | 
OCCN1CCOCC1 | 9.52% | 
CCCCCCC1(C)CCC(=O)O1 (stereo not given) | 9% | 

SMILES | activity change, negative = cytotoxicity | outcome
C=Cc1ccc(C(C)(C)C)cc1 | 9.76% | 
CC(C)(C)NC[C@H](O)COc1cccc2c1CCCC2=O | 6.3% [at 39.1 µM] | 
CC(C)COC(=O)c1ccccc1 | 4.02% | 
O=[N+]([O-])c1c(Cl)cc(Cl)cc1Cl | -0.592% | 
CC(N)CCCC(C)(C)O (stereo not given) | 14.7% | 
C/C(CC(C)C)=N\O | 9.31% | 
CC(C)c1ccc(C=O)cc1 | 9.66% | 
COC(=O)c1cccc(Cl)c1 | -1.43% | 
Cc1c(N)cccc1Cl | 6.61% | 
CN1C[C@@H]2C[C@H]1CN2c1cc2c(cc1F)c(=O)c(C(=O)O)cn2C1CC1 | 10.1% | 
Cc1ccc(N)cc1S(=O)(=O)O | -11.5% | 
CC1OCCC1=O (stereo not given) | 6.81% | 
CCCCOC(=O)[C@H](C)O | -2.9% | 
CCCCSCCCC | 11.3% | 
CC1(C)CC(OC(=O)CCCCCCCCC(=O)OC2CC(C)(C)NC(C)(C)C2)CC(C)(C)N1 | 5.62% [at 39.1 µM] | 
Cn1c(=O)c2[nH]c(Br)nc2n(C)c1=O | -2.76% | 
NCC1(Cc2noc(=O)[nH]2)CCCCC1 | 1.81% | 
COP(=O)(O)OP(=O)(O)OC | -3.2% | 
COS(=O)(=O)O | 12.8% | 
CO/N=C(/C(=O)N[C@@H]1C(=O)N2C(C(=O)[O-])=C(C[n+]3ccn4ncccc43)CS[C@H]12)c1nsc(N)n1 |  | inactive
